Assay results as given in ChEMBL document CHEMBL2218924, “A broad activity screen in support of a chemogenomic map for kinase signalling research and drug discovery” (Biochem J, 2013).

Tests used:
[1] = target: T1, Rhodopsin kinase GRK7 (Homo sapiens) (UniProt Q8WTQ7); conditions: at 10 µM
T1 sequence (whole entry): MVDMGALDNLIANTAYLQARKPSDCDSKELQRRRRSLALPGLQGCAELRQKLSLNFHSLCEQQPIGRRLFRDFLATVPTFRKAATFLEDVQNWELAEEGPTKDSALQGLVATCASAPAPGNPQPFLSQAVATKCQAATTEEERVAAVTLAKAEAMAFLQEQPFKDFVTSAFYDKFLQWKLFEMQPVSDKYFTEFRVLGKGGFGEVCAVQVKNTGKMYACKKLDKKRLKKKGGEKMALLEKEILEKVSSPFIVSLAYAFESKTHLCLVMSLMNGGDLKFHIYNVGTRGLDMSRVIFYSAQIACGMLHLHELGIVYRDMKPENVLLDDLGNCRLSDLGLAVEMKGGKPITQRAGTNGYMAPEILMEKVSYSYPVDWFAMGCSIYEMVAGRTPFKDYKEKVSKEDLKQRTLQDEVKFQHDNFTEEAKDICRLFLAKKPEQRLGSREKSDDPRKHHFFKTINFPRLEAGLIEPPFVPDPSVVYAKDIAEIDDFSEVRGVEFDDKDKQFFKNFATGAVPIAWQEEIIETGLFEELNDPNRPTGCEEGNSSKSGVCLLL

[2] = target: Glycogen synthase kinase-3 alpha (Homo sapiens) (UniProt P49840); conditions: at 1 µM
Glycogen synthase kinase-3 alpha (Homo sapiens), sequence (P49840 2-483 limits assumed): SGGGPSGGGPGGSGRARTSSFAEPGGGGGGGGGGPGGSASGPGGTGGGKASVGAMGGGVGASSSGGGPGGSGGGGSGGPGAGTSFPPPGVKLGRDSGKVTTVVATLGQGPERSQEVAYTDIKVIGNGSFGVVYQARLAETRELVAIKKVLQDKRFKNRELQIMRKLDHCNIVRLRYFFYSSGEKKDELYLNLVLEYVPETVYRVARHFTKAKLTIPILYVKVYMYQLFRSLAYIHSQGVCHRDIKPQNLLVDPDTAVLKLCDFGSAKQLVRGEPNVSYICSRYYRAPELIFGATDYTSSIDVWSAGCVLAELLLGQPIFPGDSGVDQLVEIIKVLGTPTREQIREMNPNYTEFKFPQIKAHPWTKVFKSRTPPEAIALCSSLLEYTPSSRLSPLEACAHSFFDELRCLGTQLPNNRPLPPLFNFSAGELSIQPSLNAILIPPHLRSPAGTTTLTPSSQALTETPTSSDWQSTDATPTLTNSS

[3] = target: Glycogen synthase kinase-3 alpha (Homo sapiens) (UniProt P49840); conditions: at 10 µM
[4] = target: Glycogen synthase kinase-3 beta (Homo sapiens) (UniProt P49841); conditions: at 1 µM
[5] = target: Glycogen synthase kinase-3 beta (Homo sapiens) (UniProt P49841); conditions: at 10 µM
[6] = target: Homeodomain-interacting protein kinase 2 (Homo sapiens) (UniProt Q9H2X6); conditions: at 1 µM
Homeodomain-interacting protein kinase 2 (Homo sapiens), sequence (Q9H2X6 whole entry, looked up): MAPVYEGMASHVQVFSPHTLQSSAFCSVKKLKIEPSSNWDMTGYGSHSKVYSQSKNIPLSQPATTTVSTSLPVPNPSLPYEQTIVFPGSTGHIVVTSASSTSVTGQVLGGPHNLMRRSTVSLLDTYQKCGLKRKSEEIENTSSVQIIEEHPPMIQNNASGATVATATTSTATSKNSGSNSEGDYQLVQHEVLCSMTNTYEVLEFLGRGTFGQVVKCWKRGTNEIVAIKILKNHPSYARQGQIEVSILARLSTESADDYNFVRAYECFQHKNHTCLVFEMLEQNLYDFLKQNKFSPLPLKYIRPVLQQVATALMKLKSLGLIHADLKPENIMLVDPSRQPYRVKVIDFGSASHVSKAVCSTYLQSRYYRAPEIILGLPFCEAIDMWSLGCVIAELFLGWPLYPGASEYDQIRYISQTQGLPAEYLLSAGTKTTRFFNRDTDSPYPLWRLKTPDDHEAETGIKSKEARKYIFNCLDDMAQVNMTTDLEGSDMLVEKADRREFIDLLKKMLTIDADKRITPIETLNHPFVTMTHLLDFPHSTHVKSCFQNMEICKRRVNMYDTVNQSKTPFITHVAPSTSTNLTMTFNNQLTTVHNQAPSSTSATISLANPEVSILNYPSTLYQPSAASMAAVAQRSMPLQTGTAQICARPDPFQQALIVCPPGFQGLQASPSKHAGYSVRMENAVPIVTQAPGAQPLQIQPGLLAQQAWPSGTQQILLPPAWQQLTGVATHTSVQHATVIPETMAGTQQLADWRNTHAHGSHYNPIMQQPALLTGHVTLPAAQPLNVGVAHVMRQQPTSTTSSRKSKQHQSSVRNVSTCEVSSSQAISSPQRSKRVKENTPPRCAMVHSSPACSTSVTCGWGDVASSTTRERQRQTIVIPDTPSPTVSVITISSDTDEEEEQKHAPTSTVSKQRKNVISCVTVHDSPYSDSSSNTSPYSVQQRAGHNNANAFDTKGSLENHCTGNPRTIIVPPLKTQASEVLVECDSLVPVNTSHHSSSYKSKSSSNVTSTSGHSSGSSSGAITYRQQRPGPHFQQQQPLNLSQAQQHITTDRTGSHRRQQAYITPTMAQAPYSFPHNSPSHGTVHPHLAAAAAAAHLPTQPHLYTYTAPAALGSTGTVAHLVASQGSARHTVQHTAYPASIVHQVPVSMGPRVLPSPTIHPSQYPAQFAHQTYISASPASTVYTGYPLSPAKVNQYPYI

[7] = target: Homeodomain-interacting protein kinase 2 (Homo sapiens) (UniProt Q9H2X6); conditions: at 10 µM
[8] = target: T2, Serine/threonine-protein kinase haspin (Homo sapiens) (UniProt Q8TF76); conditions: at 10 µM
T2 sequence (whole entry): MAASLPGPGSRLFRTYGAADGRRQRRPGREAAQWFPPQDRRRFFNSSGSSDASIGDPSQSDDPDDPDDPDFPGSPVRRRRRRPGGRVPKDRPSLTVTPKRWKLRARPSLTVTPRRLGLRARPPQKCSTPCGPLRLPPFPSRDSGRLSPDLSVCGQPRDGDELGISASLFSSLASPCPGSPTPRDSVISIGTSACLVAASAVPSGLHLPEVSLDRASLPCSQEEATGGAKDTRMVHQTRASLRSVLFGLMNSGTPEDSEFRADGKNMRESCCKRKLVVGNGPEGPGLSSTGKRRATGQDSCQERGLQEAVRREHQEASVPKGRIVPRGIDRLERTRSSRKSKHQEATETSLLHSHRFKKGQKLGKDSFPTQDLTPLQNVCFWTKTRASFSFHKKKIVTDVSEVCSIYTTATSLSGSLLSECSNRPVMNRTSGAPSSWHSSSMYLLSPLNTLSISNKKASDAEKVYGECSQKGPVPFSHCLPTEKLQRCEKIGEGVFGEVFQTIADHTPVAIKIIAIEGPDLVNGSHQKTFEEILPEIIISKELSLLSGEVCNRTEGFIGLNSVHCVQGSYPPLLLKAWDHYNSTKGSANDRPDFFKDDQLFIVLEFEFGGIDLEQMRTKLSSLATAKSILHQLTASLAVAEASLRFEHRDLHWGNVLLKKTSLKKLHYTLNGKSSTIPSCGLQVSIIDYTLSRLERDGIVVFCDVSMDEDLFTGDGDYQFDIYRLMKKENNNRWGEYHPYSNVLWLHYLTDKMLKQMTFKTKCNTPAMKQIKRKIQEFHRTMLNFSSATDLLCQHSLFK

[9] = target: Tyrosine-protein kinase HCK (Homo sapiens) (UniProt P08631); conditions: at 10 µM
Tyrosine-protein kinase HCK (Homo sapiens), sequence (P08631 2-526 limits assumed): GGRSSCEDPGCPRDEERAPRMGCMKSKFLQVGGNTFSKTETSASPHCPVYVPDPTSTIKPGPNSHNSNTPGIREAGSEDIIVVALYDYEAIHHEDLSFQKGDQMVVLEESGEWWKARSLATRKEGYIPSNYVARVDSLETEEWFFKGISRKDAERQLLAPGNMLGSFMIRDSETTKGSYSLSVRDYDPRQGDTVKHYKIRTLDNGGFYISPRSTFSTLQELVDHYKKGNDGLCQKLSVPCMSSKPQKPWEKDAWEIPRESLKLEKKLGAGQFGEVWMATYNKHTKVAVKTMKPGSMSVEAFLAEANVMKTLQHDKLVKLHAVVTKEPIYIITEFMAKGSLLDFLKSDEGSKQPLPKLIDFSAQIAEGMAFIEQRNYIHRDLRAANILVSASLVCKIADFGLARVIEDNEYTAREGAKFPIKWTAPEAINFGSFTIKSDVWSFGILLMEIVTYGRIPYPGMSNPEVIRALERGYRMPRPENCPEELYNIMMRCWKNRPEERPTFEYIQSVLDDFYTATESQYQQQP

[10] = target: Insulin-like growth factor 1 receptor (Homo sapiens) (UniProt P08069); conditions: at 1 µM
Insulin-like growth factor 1 receptor (Homo sapiens), sequence (P08069 31-736 limits assumed): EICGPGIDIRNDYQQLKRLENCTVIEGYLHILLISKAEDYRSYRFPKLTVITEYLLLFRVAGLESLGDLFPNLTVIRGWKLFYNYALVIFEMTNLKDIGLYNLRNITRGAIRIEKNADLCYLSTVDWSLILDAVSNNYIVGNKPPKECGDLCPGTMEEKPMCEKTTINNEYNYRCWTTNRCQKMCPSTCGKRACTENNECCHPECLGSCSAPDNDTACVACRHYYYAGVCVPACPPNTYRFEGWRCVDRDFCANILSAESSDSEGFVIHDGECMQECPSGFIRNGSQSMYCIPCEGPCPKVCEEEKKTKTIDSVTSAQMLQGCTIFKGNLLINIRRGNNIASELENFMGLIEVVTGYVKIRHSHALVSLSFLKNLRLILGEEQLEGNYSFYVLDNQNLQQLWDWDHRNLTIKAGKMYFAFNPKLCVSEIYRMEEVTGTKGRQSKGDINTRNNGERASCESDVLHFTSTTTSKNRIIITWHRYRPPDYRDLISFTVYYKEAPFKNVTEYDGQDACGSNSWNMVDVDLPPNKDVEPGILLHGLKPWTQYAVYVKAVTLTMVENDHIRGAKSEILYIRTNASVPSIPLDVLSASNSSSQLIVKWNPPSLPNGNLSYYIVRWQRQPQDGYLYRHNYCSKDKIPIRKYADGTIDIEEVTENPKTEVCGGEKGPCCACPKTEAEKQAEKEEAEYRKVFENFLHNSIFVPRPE
Insulin-like growth factor 1 receptor (Homo sapiens), sequence (P08069 741-1367 limits assumed): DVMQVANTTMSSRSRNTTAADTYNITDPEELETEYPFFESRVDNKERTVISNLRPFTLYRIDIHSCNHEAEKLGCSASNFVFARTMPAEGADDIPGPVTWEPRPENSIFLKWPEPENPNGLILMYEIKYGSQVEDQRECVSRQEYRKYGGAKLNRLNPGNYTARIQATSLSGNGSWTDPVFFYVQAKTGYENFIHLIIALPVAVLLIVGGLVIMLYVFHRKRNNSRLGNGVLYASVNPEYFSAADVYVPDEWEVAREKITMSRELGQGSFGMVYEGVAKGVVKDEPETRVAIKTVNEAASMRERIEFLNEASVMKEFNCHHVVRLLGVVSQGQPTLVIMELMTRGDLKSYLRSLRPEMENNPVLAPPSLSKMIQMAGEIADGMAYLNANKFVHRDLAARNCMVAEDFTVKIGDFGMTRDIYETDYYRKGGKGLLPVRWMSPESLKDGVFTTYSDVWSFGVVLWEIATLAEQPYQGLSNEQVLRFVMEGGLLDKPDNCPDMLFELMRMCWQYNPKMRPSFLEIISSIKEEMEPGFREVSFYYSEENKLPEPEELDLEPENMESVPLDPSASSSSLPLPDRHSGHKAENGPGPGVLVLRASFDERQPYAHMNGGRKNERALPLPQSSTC

[11] = target: T3, Protein kinase C zeta type (Homo sapiens) (UniProt Q05513); conditions: at 10 µM
T3 sequence (whole entry): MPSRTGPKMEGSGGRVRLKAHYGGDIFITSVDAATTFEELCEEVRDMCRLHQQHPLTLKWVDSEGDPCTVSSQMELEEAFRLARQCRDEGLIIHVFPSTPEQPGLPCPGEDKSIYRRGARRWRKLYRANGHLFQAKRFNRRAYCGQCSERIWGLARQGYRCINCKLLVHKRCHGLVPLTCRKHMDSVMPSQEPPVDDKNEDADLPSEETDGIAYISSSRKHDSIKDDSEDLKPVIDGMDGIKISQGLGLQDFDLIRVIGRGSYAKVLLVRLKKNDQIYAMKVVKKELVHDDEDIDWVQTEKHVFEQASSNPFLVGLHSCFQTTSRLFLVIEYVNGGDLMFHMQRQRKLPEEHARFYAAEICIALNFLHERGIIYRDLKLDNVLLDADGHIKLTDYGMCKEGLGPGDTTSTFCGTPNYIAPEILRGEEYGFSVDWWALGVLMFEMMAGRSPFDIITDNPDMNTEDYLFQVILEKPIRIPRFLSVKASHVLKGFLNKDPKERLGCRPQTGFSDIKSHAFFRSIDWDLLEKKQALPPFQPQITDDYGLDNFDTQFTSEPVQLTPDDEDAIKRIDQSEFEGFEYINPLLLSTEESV

[12] = target: Homeodomain-interacting protein kinase 1 (Homo sapiens) (UniProt Q86Z02); conditions: at 1 µM
[13] = target: Homeodomain-interacting protein kinase 1 (Homo sapiens) (UniProt Q86Z02); conditions: at 10 µM
[14] = target: Homeodomain-interacting protein kinase 3 (Homo sapiens) (UniProt Q9H422); conditions: at 1 µM
Homeodomain-interacting protein kinase 3 (Homo sapiens), sequence (Q9H422 whole entry, looked up): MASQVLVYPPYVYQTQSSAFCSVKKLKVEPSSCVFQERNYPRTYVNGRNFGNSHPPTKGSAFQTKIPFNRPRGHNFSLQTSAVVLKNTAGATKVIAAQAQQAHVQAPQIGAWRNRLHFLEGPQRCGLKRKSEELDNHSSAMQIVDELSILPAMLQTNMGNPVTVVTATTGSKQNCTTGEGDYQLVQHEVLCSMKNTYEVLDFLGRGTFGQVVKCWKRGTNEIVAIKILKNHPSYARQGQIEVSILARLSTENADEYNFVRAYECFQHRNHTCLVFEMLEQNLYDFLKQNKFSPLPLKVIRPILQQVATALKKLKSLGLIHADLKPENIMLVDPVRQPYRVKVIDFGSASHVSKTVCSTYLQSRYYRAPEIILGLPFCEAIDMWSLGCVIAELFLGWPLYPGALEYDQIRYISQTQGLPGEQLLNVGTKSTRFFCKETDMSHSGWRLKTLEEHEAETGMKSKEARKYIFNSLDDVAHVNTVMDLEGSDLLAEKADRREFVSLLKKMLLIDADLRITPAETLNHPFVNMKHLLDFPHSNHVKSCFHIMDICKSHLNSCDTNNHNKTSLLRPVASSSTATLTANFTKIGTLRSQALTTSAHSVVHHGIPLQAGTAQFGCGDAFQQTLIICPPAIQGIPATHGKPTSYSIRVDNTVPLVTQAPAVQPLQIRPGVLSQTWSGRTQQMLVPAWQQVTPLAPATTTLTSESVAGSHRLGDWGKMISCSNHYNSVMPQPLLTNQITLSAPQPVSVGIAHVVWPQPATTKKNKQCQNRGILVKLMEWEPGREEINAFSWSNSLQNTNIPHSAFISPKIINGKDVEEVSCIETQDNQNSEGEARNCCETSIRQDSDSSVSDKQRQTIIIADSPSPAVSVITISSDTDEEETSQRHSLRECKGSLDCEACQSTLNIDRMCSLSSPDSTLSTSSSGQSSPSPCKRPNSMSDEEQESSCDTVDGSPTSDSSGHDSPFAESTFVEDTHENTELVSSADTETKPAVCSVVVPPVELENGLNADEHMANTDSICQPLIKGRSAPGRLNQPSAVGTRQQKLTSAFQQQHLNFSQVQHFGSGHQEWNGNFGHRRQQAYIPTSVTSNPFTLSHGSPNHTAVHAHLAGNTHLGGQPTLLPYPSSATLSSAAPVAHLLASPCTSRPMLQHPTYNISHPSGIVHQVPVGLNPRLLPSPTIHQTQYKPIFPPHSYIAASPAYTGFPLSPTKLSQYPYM

[15] = target: Homeodomain-interacting protein kinase 3 (Homo sapiens) (UniProt Q9H422); conditions: at 10 µM
[16] = target: T2, Serine/threonine-protein kinase haspin (Homo sapiens); conditions: at 1 µM
[17] = target: Tyrosine-protein kinase HCK (Homo sapiens) (UniProt P08631); conditions: at 1 µM
[18] = target: Insulin-like growth factor 1 receptor (Homo sapiens) (UniProt P08069); conditions: at 10 µM
[19] = target: Tyrosine-protein kinase HCK (Homo sapiens) (UniProt P08631); conditions: at 1 µM; remark: listed apart in the source
[20] = target: Tyrosine-protein kinase HCK (Homo sapiens) (UniProt P08631); conditions: at 10 µM; remark: listed apart in the source

Row | Compound | residual activity [1] | residual activity [2] | residual activity [3] | residual activity [4] | residual activity [5] | residual activity [6] | residual activity [7] | residual activity [8] | residual activity [9] | residual activity [10] | residual activity [11] | residual activity [12] | residual activity [13] | residual activity [14] | residual activity [15] | residual activity [16] | residual activity [17] | residual activity [18] | residual activity [19] | residual activity [20]
1 | O=C1NC(=O)C(c2c[nH]c3ccccc23)=C1c1c[nH]c2ccccc12 | 20% | 19% | 4% | 31% | 6% | 76% | 15% | 69% | 38% | 128% | 25% |  |  |  |  |  |  |  |  | 
2 | O=C(NC(NC(=S)Nc1ccc(F)c([N+](=O)[O-])c1)C(Cl)(Cl)Cl)C(c1ccccc1)c1ccccc1 (stereo not drawn) | 98% |  | 89% |  |  | 104% | 77% | 47% | 38% | 76% | 94% | 99% | 93% | 96% | 103% | 83% | 80% | 42% |  | 
3 | CC(C)[C@H](CO)Nc1nc(Nc2cc(N)cc(Cl)c2)c2ncn(C(C)C)c2n1 | 10% | 80% | 28% |  |  | 86% | 32% | 20% | 5% | 118% |  |  | 60% |  | 73% | 57% | 27% | 92% | 50% | 9%
4 | COc1cc2c(cc1OC)-c1n[nH]c(Nc3cccc(F)c3)c1C2 | 80% | 115% | 108% |  | 75% |  |  |  | 6% | 105% | 109% |  |  |  |  |  | 22% | 115% | 19% | 2%
5 | CN(C)S(=O)(=O)c1ccc2c(c1)/C(=C/c1cc3c([nH]1)CCCC3)C(=O)N2 | 78% | 97% | 94% | 112% | 94% | 97% | 90% |  | 10% |  |  |  |  | 99% | 86% | 127% | 10% | 134% | 73% | 74%
6 | O=C(c1ccccc1)c1ccc(N2CCOCC2)cc1O | 95% | 91% | 121% | 96% | 87% | 97% | 94% | 77% | 75% | 76% |  | 98% | 97% | 87% |  | 98% | 83% | 81% |  | 93%
7 | CCCCc1c(-c2ccc(OC)cc2)[nH]c2nccnc12 | 92% | 46% | 41% | 52% | 71% |  | 90% | 27% | 24% | 109% | 103% |  |  | 106% | 110% | 77% | 60% | 136% | 75% | 81%
8 | Nc1ncnc2c1c(-c1ccc(Oc3ccccc3)cc1)cn2C1CCCC1 | 69% | 104% | 112% | 88% |  | 96% | 75% | 44% | 1% | 127% | 107% | 86% | 98% | 86% | 97% | 90% | 2% | 119% | 1% | -2%
9 | O=C1NC(=O)c2c1c1c3ccccc3[nH]c1n1cncc21 | 76% | 7% | 4% | 26% | 29% | 30% | 13% | 18% | 39% | 9% |  | 77% | 58% | 61% | 42% | 8% | 54% | 14% | 38% | 35%
10 | Oc1cccc(-c2nc(N3CCOCC3)c3oc4ncccc4c3n2)c1 | 94% |  | 127% |  |  | 84% | 89% | 32% | 68% | 131% |  |  |  | 93% | 59% | 76% |  |  |  | 
11 | CC(C)c1nn(-c2c(Cl)cccc2Cl)c2nc(Cc3ccc(OCCO)cc3)[nH]c(=O)c12 | 80% | 66% | 13% | 51% | 45% | 99% | 89% | 56% | 56% | 135% | 93% | 104% | 98% | 107% | 103% | 97% | 75% | 103% | 98% | 86%
12 | Nc1nc(Nc2ccc(S(N)(=O)=O)cc2)nn1C(=O)c1c(F)cccc1F | 6% | 11% | 4% | 23% | 3% | 48% | 6% |  | 25% |  |  | 75% | 18% |  |  |  | 71% | 105% | 75% | 21%
13 | O=C1NC(=O)C(c2cn(CCCn3ccnc3)c3ccccc23)=C1Nc1ccccc1 | 22% | 14% | 1% | 14% | 3% |  |  | 52% | 65% | 140% | 50% |  |  |  |  |  | 80% |  |  | 
